Some test systems named below: HT29 colon; SNB-75 CNS; SNB-19 CNS; U251 CNS; PC-3 prostate; SK-MEL-5 melanoma; UACC-62 melanoma; LOX IMVI melanoma; SK-MEL-28 melanoma; SK-MEL-2 melanoma; EKVX NSCLC; UO-31 renal; TK-10 renal; ACHN renal; CAKI-1 renal; CCRF-CEM leukemia; MOLT-4 leukemia; SN12C renal; A498 renal.
Experiment in all cases: NCI-60 one-dose screen, 48 h (100 = growth as untreated, 0 = no growth, -100 = all killed)
Common to all, as to details: 10 µM unless noted

In PubChem BioAssay (NCI) one finds growth data, which are given here for eight compounds.

Molecules are shown by their SMILES. Compounds without any hit were thinned out: in the full panel of roughly 83,000, 20% have a hit.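 The test compound was applied at a single concentration to cells in 96-well plates for 48 hours, and percent growth was recorded.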 A number with no mark means an inactive call. Active and inactive are the calls of the source. Rule for the calls: active = growth percent below 10; inactive = the rest.

Take `S=C(NCCNC(=S)[S][Sn]([c]1ccccc1)([c]1ccccc1)[c]1ccccc1)[S][Sn]([c]1ccccc1)([c]1ccccc1)[c]1ccccc1`: the growth is -93.1% (active) in the assay with HT29 colon; -60.8% (active) in the assay with SNB-75 CNS; -92.8% (active) in the assay with SNB-19 CNS; -100% (active) in the assay with U251 CNS; -82.5% (active) in the assay on PC-3 prostate; -100% (active) in the assay with SK-MEL-5 melanoma. In addition, the growth in the assay with UACC-62 melanoma was -64.1% (active); in the assay with LOX IMVI melanoma it was -86.5% (active); in the assay on SK-MEL-28 melanoma, -98.8% (active); in the assay with SK-MEL-2 melanoma it was -93.1% (active); in the assay on EKVX NSCLC, -91.4% (active); with UO-31 renal, -100% (active). For the same compound, the growth in the assay with TK-10 renal is -100% (active); in the assay on ACHN renal, -100% (active); with CAKI-1 renal, -71.3% (active); in the assay with CCRF-CEM leukemia it was -35.3% (active); in the assay with MOLT-4 leukemia it was -32.8% (active).
Consider `COC(=O)c1nc(=S)[nH]c(C(=O)OC)c1C(=O)c1ccccn1`, for which the growth is 57.2% with SNB-75 CNS; 43.1% with SNB-19 CNS; 31% in the assay on U251 CNS; 31.1% in the assay with PC-3 prostate; -26.2% (active) in the assay with SK-MEL-5 melanoma; 11.9% in the assay on UACC-62 melanoma. The growth in the assay with LOX IMVI melanoma was 10.2%; with SK-MEL-2 melanoma, 24.9%; with EKVX NSCLC it was 34.9%; with SN12C renal it was 39.1%; with UO-31 renal, 11.7%; in the assay with TK-10 renal, 47.6%. In addition, the growth in the assay with ACHN renal is 10.2%; in the assay on CAKI-1 renal, 15%; in the assay on CCRF-CEM leukemia it was 10.7%.
`COC(=O)[C@@]12OC[C@]34[C@H]([C@@H](O)[C@@H]1O)[C@@]1(C)[C@H](O)C(=O)C=C(C)[C@@H]1C[C@H]3OC(=O)C(OC(C)=O)[C@@H]24` (stereo partly drawn): the growth in the assay on HT29 colon is 6.8% (active); in the assay on SNB-75 CNS, -80.1% (active); with SNB-19 CNS, -18.8% (active); in the assay on U251 CNS, -31.4% (active); in the assay with SK-MEL-5 melanoma it was -76.9% (active); in the assay on UACC-62 melanoma, -88.8% (active). Further, the growth in the assay with LOX IMVI melanoma is -84.1% (active); with SK-MEL-28 melanoma, -51.5% (active); in the assay with SK-MEL-2 melanoma, -49.5% (active); with EKVX NSCLC it was -43.6% (active); in the assay on SN12C renal it was -17.5% (active); in the assay with UO-31 renal it was -35.1% (active). Also, the growth with TK-10 renal was -32.7% (active); in the assay with ACHN renal, -39.2% (active); with CAKI-1 renal, -35.9% (active); with A498 renal, -49.4% (active); in the assay on MOLT-4 leukemia it was -41.6% (active).
Consider `CN(C)C(=O)SC1=C(c2c(Cl)cccc2Cl)C(=O)c2ccccc21`, for which the growth in the assay with HT29 colon was -35.3% (active); with SNB-75 CNS, 49.3%; in the assay on SNB-19 CNS, 97.4%; in the assay on U251 CNS, 90%; in the assay with PC-3 prostate it was 77%; in the assay with SK-MEL-5 melanoma, 40.1%. Besides, the growth in the assay on UACC-62 melanoma was 26.7%; in the assay with SK-MEL-28 melanoma, -34.1% (active); in the assay on SK-MEL-2 melanoma it was 136%; in the assay on EKVX NSCLC, 0.799% (active); in the assay with UO-31 renal, -34.4% (active); in the assay with TK-10 renal it was -43.7% (active). Besides, the growth was -43.2% (active) in the assay with ACHN renal; -28.9% (active) with CAKI-1 renal; 115% with A498 renal; 0.862% (active) with CCRF-CEM leukemia; -22.5% (active) in the assay on MOLT-4 leukemia.
On to `CC(C)(C)CC(C)(C)c1ccc(OCCSC(=N)N)cc1`, for which the growth in the assay on HT29 colon is 2.71% (active); in the assay with SNB-75 CNS it was 77.7%; in the assay with SNB-19 CNS, 87%; with U251 CNS, 12.3%; in the assay on UACC-62 melanoma, 66.5%; in the assay with SK-MEL-28 melanoma, -72.7% (active). In addition, the growth is 96.4% in the assay on SK-MEL-2 melanoma; 51.8% in the assay with EKVX NSCLC; 53.7% in the assay with SN12C renal; 37.2% in the assay on UO-31 renal; 72.3% with TK-10 renal; 69.1% with ACHN renal. Also, the growth in the assay on CAKI-1 renal was 71.3%.
In the case of `O=C1c2ccccc2C(=O)c2sc(Nc3cccc(Cl)c3)nc21`, the growth with HT29 colon was 76.1%; in the assay on SNB-75 CNS, -85.2% (active); in the assay on U251 CNS, -47.3% (active); with PC-3 prostate, 3.03% (active); in the assay with SK-MEL-5 melanoma, -82.6% (active); with UACC-62 melanoma, -55.6% (active). The growth in the assay with LOX IMVI melanoma is -69.1% (active); in the assay with SK-MEL-28 melanoma, -78.1% (active); in the assay on SK-MEL-2 melanoma, -16% (active); in the assay on EKVX NSCLC, 7.78% (active); with SN12C renal, -71.3% (active); in the assay with UO-31 renal it was -5.49% (active). Besides, the growth is 147% in the assay with TK-10 renal; -52.8% (active) in the assay with ACHN renal; 70.4% with CAKI-1 renal; 79.3% in the assay with A498 renal; 8.52% (active) in the assay with CCRF-CEM leukemia; -19.6% (active) with MOLT-4 leukemia.
Regarding `CC(=O)ON=C1C=CC(=C(C#N)c2ccccc2)C=C1`, the growth in the assay with HT29 colon is 82.2%; in the assay on SNB-75 CNS, 19.6%; in the assay with SNB-19 CNS it was 82.5%; in the assay with U251 CNS, 22.9%; in the assay on SK-MEL-5 melanoma, 48.1%; in the assay with UACC-62 melanoma it was 26.1%. Moreover, the growth in the assay on LOX IMVI melanoma was 5.8% (active); with SK-MEL-28 melanoma, 55.5%; in the assay on SK-MEL-2 melanoma, 41.2%; with EKVX NSCLC it was 82.7%; in the assay with SN12C renal it was 18%; with UO-31 renal, 38%. Moreover, the growth was 21.1% in the assay on TK-10 renal; 14% with ACHN renal; 19.9% in the assay on CAKI-1 renal; 102% with A498 renal; 23.5% with CCRF-CEM leukemia; 40.8% with MOLT-4 leukemia.
As to `Nc1ccc(SSc2ccc(N)cc2)cc1`, the growth was 112% in the assay with HT29 colon; 102% in the assay on SNB-75 CNS; 109% in the assay on SNB-19 CNS; 76% in the assay with U251 CNS; 84.8% with PC-3 prostate; 89.6% with SK-MEL-5 melanoma. The growth in the assay on UACC-62 melanoma was 91.1%; in the assay on SK-MEL-28 melanoma it was 114%; with SK-MEL-2 melanoma it was 91.6%; in the assay with EKVX NSCLC it was 106%; in the assay on SN12C renal, 101%; with UO-31 renal, 73.6%. Also, the growth with TK-10 renal was 111%; in the assay with ACHN renal, 93.5%; in the assay on CAKI-1 renal it was 98.5%; in the assay on A498 renal it was 103%; in the assay on CCRF-CEM leukemia it was 106%; with MOLT-4 leukemia, 96.1%.
